Screening results from PubChem.
Rows were chosen to be rich in hits. Some 1.7% of all compounds tested hit in one or more screens of this group.
LYPLA2 counter = blocks human lysophospholipase 2, a PME1 counter-screen | O95372 | hit rate 0.38% among 320,000 | AID 2177 | recombinant LYPLA2, FP-Rh probe fluorescence polarization | inhibition, % at 5.9 µM;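 active = inhibition above the screen-wide mean plus 3 SD, limit set per campaign, cut at about 26% in these data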;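 note: 0% = LYPLA2 with DMSO and 100% = wells lacking LYPLA2 enzyme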
Target sequence (O95372 whole entry, looked up): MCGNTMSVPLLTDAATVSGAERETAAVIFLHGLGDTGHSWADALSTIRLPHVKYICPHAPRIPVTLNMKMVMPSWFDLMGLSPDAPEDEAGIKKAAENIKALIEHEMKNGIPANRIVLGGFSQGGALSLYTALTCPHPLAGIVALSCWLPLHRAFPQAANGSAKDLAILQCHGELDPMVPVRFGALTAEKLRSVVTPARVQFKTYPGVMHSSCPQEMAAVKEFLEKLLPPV
LYPLA1 inh = counter-screen for PME1 inhibitors: inhibitors of human LYPLA1; hit rate 0.16% among 320,000; inhibition, % at 5.9 µM; AID 2174; recombinant LYPLA1, FP-Rh probe fluorescence polarization;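 active = inhibition above the mean of all tested compounds plus 3 SD, set per campaign, cut at about 14% in these data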;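 note: inhibitors block serine hydrolase probe labeling of LYPLA1 so polarization falls; 0% = enzyme with DMSO and 100% = wells lacking LYPLA1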
PAD4 inh = PAD4 (human) enzyme inhibition; Q9UM07; recombinant PAD4, RCA probe fluorescence polarization; inhibition, % at 6.36 µM; hit rate 0.41% among 330,000; AID 485272;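 active = percent inhibition above a cutoff equal to the mean of all tested compounds plus 3 SD, cut at about 15% in these data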;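 note: 0% = PAD4 with RCA probe and DMSO and 100% = probe without PAD4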
Fam108B inh = blocks mouse Fam108B hydrolase in RBBP9 counter-screen; recombinant Fam108B, FP-Rh probe fluorescence polarization; inhibition, % at 9.51 µM; hit rate 0.33% among 300,000; AID 1947;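 active = inhibition above the screen mean inhibition plus 3 SD, computed separately per campaign, cut at about 18% in these data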;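 note: inhibitors lower polarization as less probe binds the enzyme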
GSTO1 inh = blocks human GSTO1 in RBBP9 counter-screen; P78417; recombinant GSTO1, activity-based probe fluorescence polarization; inhibition, % at 5.96 µM; hit rate 1.1% among 300,000; AID 1974;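 active = inhibition above the campaign mean inhibition plus 3 SD, cut at about 35% in these data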;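 note: 0% = GSTO1-1 with DMSO and 100% = wells lacking GSTO1-1 enzyme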
PME-1 inh = blocks human protein phosphatase methylesterase 1. inhibition, % at 5.9 µM. AID 2130. Q9Y570. recombinant PME-1, FP-Rh probe fluorescence polarization. hit rate 0.53% among 320,000;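 active = inhibition above the campaign mean of all compounds plus 3 SD, cut at about 26% in these data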;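 note: competitive labeling of PME-1 active site by serine hydrolase directed probe; 0% = PME-1 with DMSO and 100% = wells lacking PME-1 enzyme; inhibitors block probe labeling so polarization falls and inhibition rises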
Target sequence (Q9Y570 whole entry, looked up): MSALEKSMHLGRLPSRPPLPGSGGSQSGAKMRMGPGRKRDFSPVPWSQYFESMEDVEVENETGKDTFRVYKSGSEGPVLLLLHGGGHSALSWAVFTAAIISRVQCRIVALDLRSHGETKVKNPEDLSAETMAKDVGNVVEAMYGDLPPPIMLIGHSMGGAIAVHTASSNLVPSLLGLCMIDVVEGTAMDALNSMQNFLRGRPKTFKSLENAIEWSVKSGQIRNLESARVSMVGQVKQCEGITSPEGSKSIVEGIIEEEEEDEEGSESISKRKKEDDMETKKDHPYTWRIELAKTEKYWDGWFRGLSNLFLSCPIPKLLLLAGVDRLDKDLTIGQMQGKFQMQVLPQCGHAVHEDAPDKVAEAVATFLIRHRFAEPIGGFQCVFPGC
Numbers without * were called inactive.

What do the screens show for `O=C1CC(N2CCC(c3nc4ccccc4o3)CC2)C(=O)N1c1ccc(F)cc1` (centres undefined)?
LYPLA2 counter: 7; LYPLA1 inh: 0; PAD4 inh: -1; Fam108B inh: -2; GSTO1 inh: -2; PME-1 inh: 0

How did CCc1nc(SCC(=O)Nc2nnc(CC)s2)c2c(C)c(C)sc2n1 do in these assays?
LYPLA2 counter: -6; LYPLA1 inh: 2; PAD4 inh: -2; Fam108B inh: -4; GSTO1 inh: 35*; PME-1 inh: 0

How did CC(Cl)C(=O)c1c[nH]c2ccccc12 (centres undefined) do in these assays?
LYPLA2 counter: -4; LYPLA1 inh: 0; PAD4 inh: 4; Fam108B inh: 0; GSTO1 inh: 37*; PME-1 inh: 0

Results for O=C1C(Nc2ccccc2)=C(NS(=O)(=O)c2ccccc2)C(=O)c2ccccc21 ?
LYPLA2 counter: 8; LYPLA1 inh: -1; PAD4 inh: -4; Fam108B inh: 5; GSTO1 inh: 3; PME-1 inh: 4

How did CC(=O)c1ccc(NC(=O)CSc2nnc(-c3ccco3)c(-c3ccco3)n2)cc1 do in these assays?
LYPLA2 counter: 5; LYPLA1 inh: -4; PAD4 inh: -4; Fam108B inh: 10; GSTO1 inh: 35*; PME-1 inh: -2

Results for CCOC(=O)NC1(Nc2ccc(C)cc2)Oc2ccccc2O1 ?
LYPLA2 counter: -5; LYPLA1 inh: -4; PAD4 inh: -3; Fam108B inh: 2; GSTO1 inh: 82*; PME-1 inh: 4

How did Cc1nnc(NC(=O)CSc2ccc(-c3ccco3)nn2)s1 do in these assays?
LYPLA2 counter: 3; LYPLA1 inh: 3; PAD4 inh: -2; Fam108B inh: 2; GSTO1 inh: 54*; PME-1 inh: 2

What do the screens show for `O=[N+]([O-])c1ccccc1NC(=S)N/N=C/c1ccc(O)c(O)c1`?
LYPLA2 counter: -10; LYPLA1 inh: -15; PAD4 inh: 1; Fam108B inh: 12; GSTO1 inh: 50*; PME-1 inh: 27*

How did O=C1c2cccc3c(N4CCCCC4)ccc(c23)C(=O)N1c1cccc(O)c1 do in these assays?
LYPLA2 counter: -28; LYPLA1 inh: -22; PAD4 inh: -23; Fam108B inh: -22; GSTO1 inh: -18; PME-1 inh: 27*

Results for Cc1ccc(S(=O)(=O)NCCc2ccncc2)cc1[N+](=O)[O-] ?
LYPLA2 counter: 10; LYPLA1 inh: 3; PAD4 inh: -2; Fam108B inh: 3; GSTO1 inh: 2; PME-1 inh: -7

Results for NS(=O)(=O)c1ccc(Nc2ccc([N+](=O)[O-])c3nonc23)cc1 ?
LYPLA2 counter: 3; LYPLA1 inh: 0; PAD4 inh: -3; Fam108B inh: 3; GSTO1 inh: 37*; PME-1 inh: -8

Results for O=c1[nH]c(C2CCCN(S(=O)(=O)c3cccc(F)c3)C2)nc2c1nnn2Cc1ccccc1 (centres undefined) ?
LYPLA2 counter: -2; LYPLA1 inh: -1; PAD4 inh: 0; Fam108B inh: 0; GSTO1 inh: 22; PME-1 inh: 24

What do the screens show for `COc1cc2c(cc1OC)CN(CC(=O)Nc1ccc(Cl)c(S(=O)(=O)N(C)C)c1)CC2`?
LYPLA2 counter: -10; LYPLA1 inh: -1; PAD4 inh: -5; Fam108B inh: -3; GSTO1 inh: 3; PME-1 inh: 40*

Results for CCOc1cc(N2CCOCC2)c(OCC)cc1NC(=O)CSc1nnc(N)s1 ?
PAD4 inh: 2

How did CCOC(=O)c1cc(C#N)c(SCC(N)=O)[nH]c1=O do in these assays?
LYPLA2 counter: 1; LYPLA1 inh: -9; PAD4 inh: -4; Fam108B inh: 2; GSTO1 inh: 36*; PME-1 inh: -2

How did O=C1CN=C(Nc2ccccc2)N1Cc1cccs1 do in these assays?
LYPLA2 counter: 2; LYPLA1 inh: -3; PAD4 inh: 1; Fam108B inh: 4; GSTO1 inh: -2; PME-1 inh: -2

How did Cc1ccc(CC(=O)N2CCN(c3ccc([N+](=O)[O-])cc3)CC2)cc1 do in these assays?
LYPLA2 counter: 17; LYPLA1 inh: 3; PAD4 inh: -4; Fam108B inh: 0; GSTO1 inh: 0; PME-1 inh: -4

What do the screens show for `O=C(Nc1ccc(F)cc1)C1CCCN(C2=NS(=O)(=O)c3ccccc32)C1` (centres undefined)?
LYPLA2 counter: -5; LYPLA1 inh: -6; PAD4 inh: 2; PME-1 inh: 10

How did Cc1cc(C(=O)CCl)c(C)n1CCc1ccc(Cl)cc1 do in these assays?
LYPLA2 counter: -2; LYPLA1 inh: -5; PAD4 inh: -2; Fam108B inh: -2; GSTO1 inh: 88*; PME-1 inh: 17

How did CCOc1cc(C2NN=C(c3ccc(C)cc3)S2)ccc1O (centres undefined) do in these assays?
LYPLA2 counter: 6; LYPLA1 inh: -2; PAD4 inh: -7; Fam108B inh: 25*; GSTO1 inh: -17; PME-1 inh: 8

How did Cc1oc(-c2ccc3ccccc3c2)nc1CN(C)C(C)c1ccncn1 (centres undefined) do in these assays?
LYPLA2 counter: -9; LYPLA1 inh: -2; PAD4 inh: -1; Fam108B inh: -3; GSTO1 inh: 4; PME-1 inh: 29*

What do the screens show for `COc1cc(C(=O)NC(=S)Nc2ccc3oc(=O)ccc3c2)cc(OC)c1OC`?
LYPLA2 counter: 4; LYPLA1 inh: 2; PAD4 inh: 1; Fam108B inh: -5; GSTO1 inh: 0; PME-1 inh: 1

What do the screens show for `COc1ccc(NS(=O)(=O)c2cccc(C(=O)NNC(=O)c3cc(C)oc3C)c2)cc1`?
LYPLA2 counter: -7; LYPLA1 inh: 1; PAD4 inh: -8; Fam108B inh: -6; GSTO1 inh: 4; PME-1 inh: -6

What do the screens show for `CCNc1ccccc(C(=O)/C=C/c2ccc3c(c2)OCO3)c1=O`?
LYPLA2 counter: 2; LYPLA1 inh: 4; PAD4 inh: -5; Fam108B inh: 6; GSTO1 inh: 44*; PME-1 inh: 3

Results for O=C(CNC(=O)c1ccccc1F)OCc1nc2ccc(Cl)cc2n1CCO ?
LYPLA2 counter: 0; LYPLA1 inh: -1; PAD4 inh: 0; PME-1 inh: 0

Results for O=C(CCNS(=O)(=O)/C=C/c1ccccc1)NCCc1c[nH]c2ccccc12 ?
LYPLA2 counter: 3; LYPLA1 inh: 0; PAD4 inh: -3; Fam108B inh: 5; GSTO1 inh: 3; PME-1 inh: -4

What do the screens show for `O=c1cnnc(SCc2ccc([N+](=O)[O-])cc2)[nH]1`?
LYPLA2 counter: 0; LYPLA1 inh: 0; PAD4 inh: -1; Fam108B inh: 4; GSTO1 inh: -2; PME-1 inh: -2

Results for Cc1cc2c(C)cc(=O)[nH]c2cc1NC(=O)CCl ?
LYPLA2 counter: 1; LYPLA1 inh: -2; PAD4 inh: -2; Fam108B inh: 1; GSTO1 inh: 71*; PME-1 inh: -1
